CYP2C19 act – increases human CYP2C19 enzyme activity. recombinant CYP2C19, luciferin-H EGE luminescence; hits give high values; 0 = fully inhibited enzyme, 1 = untreated enzyme. activation factor at 5 µM. 96,000 tested, under 10 active. AID 1025;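 active = activation factor of at least 2 at 5 µM in the primary screen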;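 also: 0 = wells with 2.5 mM tranylcypromine and 1 = vehicle-only wells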
Target sequence (P33261 whole entry, looked up): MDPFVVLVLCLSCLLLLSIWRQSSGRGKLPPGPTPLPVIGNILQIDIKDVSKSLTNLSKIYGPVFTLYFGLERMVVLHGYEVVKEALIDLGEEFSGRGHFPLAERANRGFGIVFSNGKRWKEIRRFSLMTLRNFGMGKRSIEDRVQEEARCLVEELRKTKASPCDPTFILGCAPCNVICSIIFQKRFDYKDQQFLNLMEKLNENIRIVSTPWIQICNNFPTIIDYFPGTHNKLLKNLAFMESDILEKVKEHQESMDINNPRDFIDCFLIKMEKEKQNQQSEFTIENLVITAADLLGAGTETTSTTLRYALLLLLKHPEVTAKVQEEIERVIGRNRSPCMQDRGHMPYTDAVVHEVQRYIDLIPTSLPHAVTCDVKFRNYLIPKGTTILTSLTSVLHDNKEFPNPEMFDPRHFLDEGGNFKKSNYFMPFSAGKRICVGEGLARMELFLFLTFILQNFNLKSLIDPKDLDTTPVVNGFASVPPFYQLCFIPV
CYP2C9 inh – human CYP2C9 inhibition | 96,000 compounds, 20% hits | AID 777 | CYP2C9 Supersomes, luciferin-H conversion, luminescence | inhibition, % at 5 µM;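 active = blocking of liver enzyme CYP2C9 beyond about 50% at 5 µM, limit read from the data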
E-sel TNF inh – TNF alpha driven E-selectin expression inhibition. inhibition, % at 2 µM. 120,000 compounds, 0.71% hits. HUVEC TNFa-induced E-selectin immunofluorescence, high content;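 active = inhibition above the batch mean plus 3 SD, and confirmed as a hit on visual image review, cut at about 43% in these data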;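 also: 0% = TNF-stimulated DMSO wells and 100% = unstimulated control wells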
CYP2C19 inhib – human CYP2C19 inhibition; AID 778; CYP2C19 Supersomes, luciferin-H EGE luminescence, 30 min; inhibition, % at 5 µM; 96,000 compounds, 21% hits;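 active = CYP2C19 inhibition above a set limit at 5 µM in the primary screen, cut at about 50% in these data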;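 also: plate controls were negative control wells for no effect and 2.5 mM tranylcypromine positive control for full effect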
F-actin modifier – modifiers of cytoskeleton assembly | AID 836 | inhibition, % at 2 µM | 91,000 compounds, 0.18% hits | HUVEC TNFa F-actin phalloidin imaging, high content;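 active = inhibition above the batch mean plus 3 SD and confirmed as a hit by visual image inspection, cut at about 30% in these data, passing the limit was not always enough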
CYP2C9 activ – increases human cytochrome P450 2C9 activity; P11712; recombinant CYP2C9, luciferin-H conversion, luminescence; hits give high values; factor 1 = untreated enzyme, 0 = blocked; activation factor at 5 µM; 96,000 compounds, 1.4% hits;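 active = activation factor of 2 or more for CYP2C9 at a 5 µM dose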;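 also: 0 = sulfaphenazole-blocked wells and 1 = vehicle-only wells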
The depositor's hits bear a star; . = no result shown. Shown are actives, neighbours in structure and some others; about 22% of the full set was active somewhere.

SMILES	CYP2C19 act	CYP2C9 inh	E-sel TNF inh	CYP2C19 inhib	F-actin modifier	CYP2C9 activ
O=C(CCN1CCN(c2ccc(Cl)cc2)CC1)Nc1ccccc1F	0.7	50.8*	.	31.5	-24.3	0.5
O=C(CSC1=NCCS1)N1CCN(c2ccc(Cl)cc2)CC1	0.4	16.2	3.1	62.0*	4.7	0.8
O=C(NNC1=C(C(=O)C(F)(F)F)CCC1)c1ccccc1Cl	1.1	95.7*	-17.4	-10.1	1.5	0
COc1cccc(-c2cc(C(=O)NCc3ccco3)no2)c1	1	-65.7	19.8	-3.4	1.4	1.7
O=C(NCCc1c[nH]c2ccccc12)/C(=C\c1ccco1)NC(=O)c1ccco1	.	.	29.7	.	.	.
CCN(CC)S(=O)(=O)c1ccc(NC(=O)COC(=O)CN2C(=O)c3ccccc3C2=O)cc1	0.7	81.3*	.	33.4	13.8	0.2
Cc1cccc(C(=O)NCCN2CCN(c3ccccc3)CC2)c1	0.9	12.3	3.4	11.4	15.2	0.9
Cc1nn(Cc2ccc(C(=O)Nc3ccc(C(=O)OC(C)C)cc3)o2)c(C)c1Cl	0.5	63.2*	-63.8	46.0	4.5	0.4
O=C1C=C(NCC2CCCO2)C2(CCCCC2)O1 (stereo not given)	1.1	-7.2	.	-7.8	13.7	1.1
O=S(=O)(NCc1csc(-c2ccccc2)n1)c1ccc(Cl)s1	.	.	-34.2	.	.	.
C=CCN(CC=C)S(=O)(=O)c1ccc2nc(NC(=O)C3CCCO3)sc2c1 (stereo not given)	.	.	10.4	.	.	.
O=C(Nc1ccc(Cl)c(Cl)c1)Nc1nnc(-c2ccncc2)s1	.	.	-33.6	.	.	.
FC(F)(F)c1nc2ccccc2nc1N/N=C/c1c(Cl)cccc1Cl	0.6	21.8	20.5	44.3	-17.1	0.8
Cc1ccc(C)c(C(=O)CSc2nc3ccccc3c(=O)[nH]2)c1	.	.	-13.6	.	.	.
Cc1ccc(C)c2nc(SCC(=O)N3CCCc4ccccc43)c(C#N)cc12	0.9	24.6	-36.4	5.7	1.6	0.8
CCc1nnc(NC(=O)C2COc3ccccc3O2)s1 (stereo not given)	0.9	55.8*	12.4	14.5	-13.6	0.4
O=C(/C=C/c1cccnc1)c1ccc(NC(=O)c2cccc(Br)c2)cc1	0.6	70.3*	-54.2	38.3	14.2	0.3
CCOC(=O)c1[nH]c(C)c(CN(CCc2ccc(OC)c(OC)c2)C(=O)CCCC(=O)O)c1C	0.9	6.5	.	13.7	28.4	0.9
O=S(=O)(c1ccc(Cl)s1)N1CCC(Cc2ccccc2)CC1	0.8	67.8*	-13.1	25.0	-11.9	0.3
COc1ccc(CCn2c(=O)[nH]c3cc(C(=O)NCCc4ccccc4)ccc3c2=O)cc1OC	1.1	-5.5	-35.9	-14.8	21.8	1.1
Cc1cc(C)n2nc(SCC(=O)c3ccccc3)nc2n1	0.4	28.8	-20.2	58.9*	-10.5	0.7
COc1ccccc1NC(=O)CSc1nnc(-c2ccccc2)o1	0.4	14.7	.	59.1*	.	0.9
COc1ccc(C)cc1NC(=O)CN1CCN(S(=O)(=O)c2ccc(F)cc2)CC1	0.5	22.7	2.6	52.5*	-8.0	0.8
CN(C)c1nc(N)nc(CSc2ncc(Cl)cc2Cl)n1	0.4	0.3	-1.6	64.3*	5.5	1
Cc1cc2oc(=O)cc(CN3CCC(C)CC3)c2cc1Cl	0.1	10.3	.	85.2*	23.5	0.9
SMILES	CYP2C19 act	CYP2C9 inh	E-sel TNF inh	CYP2C19 inhib	F-actin modifier	CYP2C9 activ
O=C(CCc1ccccc1)Nc1ccc(F)cc1F	0.4	4.8	15.0	59.9*	-12.7	1
COc1ccc(OC)c(NC(=O)CN(c2ccc(OC)c(Cl)c2)S(C)(=O)=O)c1	0.6	63.2*	-2.9	39.3	.	0.4
CSc1nc2ccc(S(=O)(=O)NC3CCCCC3)cc2s1	0.3	31.4	4.2	73.5*	-10.3	0.7
COc1ccc(/C=N/NC(=O)c2ccccc2Cl)cc1CSc1nc2ccccc2s1	0.5	81.5*	8.2	51.2*	15.4	0.2
CCOC(=O)c1sc2c(c1C)C(c1cccs1)C1=C(CCCC1=O)N2 (stereo not given)	0.9	45.7	.	9.5	22.0	0.5
CC(O)Cc1nsc(NC(=O)c2ccc(Br)o2)n1 (stereo not given)	1.1	-8.0	-17.2	-5.3	5.6	1.1
Cc1ccc(N2C(=O)C3ON(c4ccccc4)C(c4ccncc4)C3C2=O)c(C)c1 (stereo not given)	0	95.4*	2.4	100.4*	-9.6	0
N#Cc1nc(-c2ccccc2Cl)oc1NCc1ccco1	0.4	82.6*	-12.3	63.8*	-12.7	0.2
Cc1ccc(CSc2nnc(CS(=O)Cc3ccc(Cl)cc3Cl)n2C)cc1 (stereo not given)	1.1	54.4*	32.4	-10.5	14.7	0.5
CCCCN1C(=O)C2C3C=CC(C2C1=O)C1C2C(=O)N(CCCC)C(=O)C2C31 (stereo not given)	.	.	71.8*	.	.	.
CCCCN(CC)S(=O)(=O)c1ccc(C(=O)Nc2nnc(-c3ccccc3Cl)o2)cc1	0.9	68.8*	.	10.6	.	0.3
CCOC(=O)c1cn(-c2c(Cl)cccc2Cl)c2cc(Cl)c([N+](=O)[O-])cc2c1=O	.	.	12.3	.	.	.
Cc1ccc(C(=O)NCc2ccco2)cc1Br	0.3	-31.6	-6.2	70.2*	8.4	1.3
Brc1ccc(C2C3=C(Nc4ncnn42)c2ccccc2OC3c2ccncc2)cc1 (stereo not given)	0.4	89.4*	27.8	55.3*	5.8	0.1
COC(=O)CCC(=O)Nc1ccc(S(=O)(=O)N2CCCCCC2)cc1	0.8	43.4	-17.6	22.1	24.1	0.6
Cc1cc(C)c2c(=O)n(-c3ccccc3)[nH]c2n1	1	-5.2	-43.1	-3.2	.	1.1
COC(CNC(=O)CC1C(=O)N(Cc2ccccc2)C(C)c2nc3ccccc3n21)OC (stereo not given)	.	.	-7.6	.	.	.
CCOC(=O)C1=C(C)NC(=O)NC1c1cccnc1 (stereo not given)	1	-5.5	-30.5	3.2	3.9	1.1
S=c1sc2c(N3CCOCC3)ncnc2n1-c1ccccc1	1	-2.1	.	-4.8	.	1
Cc1ccc(S(=O)(=O)NCCN=C(CN2CCCC2)NS(=O)(=O)c2ccc(C)cc2)cc1	0.7	96.8*	.	25.5	2.4	0
Cc1ccc2cc3cc(C(=O)NCc4ccco4)oc3nc2c1	0.9	-14.3	.	10.2	-23.4	1.1
O=C(COc1ccc(Br)cc1)OCc1nnc(-c2ccccc2)o1	1.1	-3.3	2.2	-6.8	11.3	1
CN(c1ccccc1)S(=O)(=O)c1ccc(NC(=S)NC(=O)c2ccccc2)cc1	0.7	70.1*	-27.5	29.4	9.9	0.3
O=C(c1cnc2ccccn2c1=O)N1CCc2ccccc21	1	-35.1	8.5	3.5	.	1.4
CCOC(=O)c1ccc(NC(=O)NC2CC3CCC(C2)N3Cc2nnnn2Cc2ccco2)cc1 (stereo not given)	0.7	36.9	-6.0	30.9	4.0	0.6
Cc1nn(C)cc1S(=O)(=O)N1CCN(Cc2cccc(Cl)c2)CC1	.	.	-24.0	.	.	.

Screening data deposited in PubChem by several laboratories.
